The record followed here is PubChem BioAssay (NCATS).

The nature of assay [1]: Validation of Assay for Modulators of Lamin A Splicing (AID 1459; active = well fitted curve in the direction sought with a large enough effect in the signal ratio; the % refers to the signal ratio;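 note: cells exposed to compound for two days before reading; ratio rise marks activators and ratio drop marks inhibitors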). Conditions: Lamin A splicing dual RFP/GFP fluorescence reporter; series mostly up to 9.22 µM. An outline of the steps:
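HeLa S3 lamin A-EGFP/DsRed2 stable clone, 600 cells/well, Opti-MEM 2% FBS; compounds by pin tool; 48 hrs, 37 °C/5% CO2; Acumen 488 nm scan, objects 10-100 um; GFP/RFP intensity ratio.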

For assay [2], the target named is DNA repair nuclease/redox regulator APEX1 (Homo sapiens) (UniProt P27695). Briefly: qHTS Validation Assay for Inhibitors of the Human Apurinic/apyrimidinic Endonuclease 1 (APE1) (AID 1705;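 note: TAMRA fluorescence gain over two minutes as APE1 cuts a quenched THF abasic duplex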). Conditions: purified APE1 endonuclease activity, fluorescence, titration; series mostly up to 57.1 µM. An outline of the steps:
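qHTS, 1536-well. APE1 + cpd 15 min RT → 50 nM TAMRA/BHQ-2 THF-abasic dsDNA substrate → kinetic fluorescence, 3 reads/60 s; delta(read3−read1) = reaction progress. No-enzyme buffer = negative control.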

Assay [3] in a line: Counterscreen for APE1 Inhibitors: Fluorescent Dye Displacement Validation Assay (AID 1707). Conditions: fluorescent dye displacement from DNA; series mostly up to 57.1 µM. An outline of the steps:
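Endpoint fluorescence read at 480 nm excitation / 540 nm emission; DNA-binding compounds lower signal by displacing 250 nM Thiazole Orange from 50 nM dsDNA containing a tetrahydrofuran abasic site, Tris-HCl pH7.5 buffer with NaCl and MgCl2.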
In general terms: Counterscreens check selectivity or assay interference.

Assay [4] concerns the target Endonuclease 4 (Escherichia coli (strain K12)) (UniProt P0A6C1). Briefly: Counterscreen for APE1 Inhibitors: qHTS Validation Assay for Inhibitors of Endonuclease IV (AID 1708). Conditions: E. coli endonuclease IV, DNA cleavage fluorescence; series mostly up to 57.1 µM. The essentials:
(§1)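 The reaction buffer contained 50 mM Tris-HCl pH 7.5, 50 mM NaCl, 2 mM MgCl2, 1 mM DTT and 0.01% Tween-20. Incision of a 50 nM fluorophore/quencher THF substrate by 2 nM enzyme was measured kinetically.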

Assay [5] in a line: qHTS for differential inhibitors of proliferation of Plasmodium falciparum line 3D7 (AID 1876). Note: potency is the fitted concentration of half-maximal effect. Conditions: P. falciparum 3D7 proliferation inhibition. A general note: In qHTS, concentration-response curves come from the screen itself.
Assay [6] in a line: qHTS for differential inhibitors of proliferation of Plasmodium falciparum line Dd2 (AID 1882).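 Note: compound exposure of 72 h on infected erythrocytes; nearly all actives have a fitted effect of over 65% in size.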 Conditions: series mostly up to 28.7 µM. The essentials: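 RBC culture, 0.3% parasitemia / 2.5% Hct final; cpd added by pin tool in DMSO; 72 h, 37 C, 5% CO2; lysis buffer + SYBR Green I, o/n RT dark; FI 485/535; norm. to artemisinin 0.29 uM and DMSO.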
A short description of assay [7]: qHTS for differential inhibitors of proliferation of Plasmodium falciparum line W2 (AID 1883).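 Note: potency is the fitted concentration of half-maximal effect; parasites grown with compound for 72 h before lysis and staining.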 Conditions: Plasmodium falciparum W2 proliferation inhibition.
For assay [8], the target named is Ferritin light chain (Equus caballus) (UniProt P02791). Briefly: qHTS Validation Assay for Identification of Novel General Anesthetics (AID 2323). Conditions: horse apoferritin, anesthetic-site fluorescent probe displacement; series mostly up to 76.9 µM. An outline of the steps: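 Fluorescence at 535 nm (excitation 380 nm) reported loss of 1-AMA binding to horse-spleen apoferritin (10 uM) in PBS with 50% saturated 1-aminoanthracene, after 10 min room-temperature incubation with compound; values from Hill fits of normalized response.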
Ferritin light chain (Equus caballus), sequence (P02791 2-175 limits assumed): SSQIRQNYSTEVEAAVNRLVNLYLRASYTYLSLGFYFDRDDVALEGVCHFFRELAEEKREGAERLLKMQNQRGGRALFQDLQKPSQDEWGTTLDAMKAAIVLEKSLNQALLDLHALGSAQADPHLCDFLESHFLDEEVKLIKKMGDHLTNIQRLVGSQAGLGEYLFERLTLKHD

The target of assay [9] is ATP-dependent DNA helicase Q1 (Homo sapiens) (UniProt P46063). Briefly: qHTS Validation Assay for Inhibitors of RecQ-Like Dna Helicase 1 (RECQ1) (AID 2353). Conditions: recombinant RECQ1 helicase DNA unwinding assay; series mostly up to 25.6 µM. The essentials:
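RECQ1T1 50 nM; forked duplex (20 bp + 30-nt ss tails) 200 nM, ATP 2 mM final; pH 8.0, 2 mM MgCl2, 2.5 ug/ml poly(dI-dC); 15 min compound preincubation; discontinuous kinetic read over 2 h at RT.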

Assay [10] addresses RecQ-like DNA helicase BLM (Homo sapiens) (UniProt P54132). Briefly: qHTS Validation Assay for Inhibitors of Bloom's syndrome helicase (BLM) (AID 2364). Conditions: BLM helicase DNA unwinding, fluorescence, in vitro; series mostly up to 57.1 µM. The essentials:
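Forked 20-bp duplex substrate (200 nM, TAMRA/BHQ-2) plus 2 mM ATP added after 15 min compound preincubation with 50 nM enzyme, pH 8.0, poly(dI-dC) 2.5 ug/ml. Strand separation followed by fluorescence (525/598 nm) over 2 h, normalized to enzyme-free and DMSO controls.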

A short description of assay [11]: Cytometric Cell-Based qHTS for Inhibitors of the mTORC1 Signaling Pathway in MEF (Tsc2-/-, p53-/-) Cells (AID 2660).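 Note: Tsc2 and p53 null MEFs carrying empty vector with compound for 24 h; percent of cells above a phospho-rpS6 to PI ratio cutoff in each well.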 Conditions: mTORC1 pathway cytometry; series mostly up to 38.3 µM. The essentials:
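Cells are plated, treated with compound for 24 hrs at 37 degree Celsius, then fixed, blocked and immunostained for phospho-rpS6 Ser235/236. Propidium iodide counterstain follows. Per-well % positive cells is derived from the PI-normalized phospho-S6 signal.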

Assay [12] in a line: High Content Imaging Cell-Based qHTS for Inhibitors of the mTORC1 Signaling Pathway in MEF (Tsc2-/-, p53-/-) Cells (AID 2666).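 Note: percent of cells scored positive for phospho-rpS6 Ser235/236 immunostaining by imaging.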 Conditions: at 38.3 µM (top of the series). The essentials: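 Tsc2-/-, p53-/- MEFs (empty-vector stable) grown in DMEM + 10% FBS were exposed to compounds for 24 hrs at 37 degree Celsius, fixed, and stained with Alexa-488 anti-phospho-rpS6 Ser235/236 plus Hoechst. Imaging gave the percentage of positive cells per well.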

A short description of assay [13]: High Content Imaging Cell-Based qHTS for Inhibitors of the mTORC1 Signaling Pathway in MEF Cells (AID 2667).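 Note: Tsc2-/- p53-/- MEFs stably re-expressing wild-type Tsc2 exposed 24 h.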 Conditions: series mostly up to 38.3 µM. An outline of the steps:
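Tsc2-/-, p53-/- MEFs stably re-expressing WT Tsc2, grown in DMEM + 10% FBS, were treated with compounds for 24 hrs at 37 degree Celsius, fixed, and stained with Alexa-488 phospho-rpS6 Ser235/236 antibody plus Hoechst; results given as % positive cells.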

Assay [14] is described as follows: Cytometry Cell-Based qHTS for Inhibitors of the mTORC1 Signaling Pathway in MEF cells (AID 2668).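 Note: Tsc2-/- p53-/- mouse embryonic fibroblasts stably re-expressing wild-type Tsc2; percent cells positive for phospho-rpS6 Ser235/236 relative to propidium iodide stain.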 Conditions: mTORC1 pathway readout; series mostly up to 38.3 µM. The essentials:
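Tsc2-/-, p53-/- MEFs re-expressing WT Tsc2; cpd 24 hrs, 37 degree Celsius; PFA fix, Alexa-488 p-rpS6 (Ser235/236) Ab 2 hrs RT, PI counterstain; Acumen 488nm scan; p-S6/PI ratio → % positive cells; PI count = viability.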

In assay [15] the target is Endonuclease 4 (Escherichia coli (strain K12)) (UniProt P0A6C1). Briefly: Counterscreen for APE1 Inhibitors: qHTS Assay for Inhibitors of Endonuclease IV (AID 2565). Conditions: E. coli Endo IV, fluorogenic AP-site DNA cleavage; series mostly up to 57.1 µM. An outline of the steps: as §1
For assay [16], the target named is DNA repair nuclease/redox regulator APEX1 (Homo sapiens) (UniProt P27695). Briefly: Confirmation qHTS Assay for Inhibitors of the Human Apurinic/apyrimidinic Endonuclease 1 (APE1) (AID 2572). Note: potency is the fitted concentration of half-maximal effect; nearly all actives have a fitted effect of over 30% in size. Conditions: purified APE1, fluorogenic abasic-site DNA cleavage. An outline of the steps: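 Inhibition is measured on a short double-stranded THF-site oligo, 50 nM final, whose incision relieves BHQ-2 quenching of TAMRA. After 15 min enzyme–compound preincubation at RT, three reads a minute apart are taken.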
DNA repair nuclease/redox regulator APEX1 (Homo sapiens), sequence (P27695 whole entry, looked up): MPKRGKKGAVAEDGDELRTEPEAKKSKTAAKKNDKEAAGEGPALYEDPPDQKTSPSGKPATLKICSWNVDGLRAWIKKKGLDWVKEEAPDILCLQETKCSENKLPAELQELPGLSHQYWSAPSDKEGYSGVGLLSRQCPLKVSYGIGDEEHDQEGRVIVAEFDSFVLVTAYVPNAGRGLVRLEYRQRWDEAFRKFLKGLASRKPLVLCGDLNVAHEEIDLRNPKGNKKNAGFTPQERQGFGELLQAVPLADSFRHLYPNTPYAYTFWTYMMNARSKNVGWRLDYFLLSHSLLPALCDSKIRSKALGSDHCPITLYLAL

For assay [17] the target is unchanged. Briefly: qHTS FP-Based Assay for Inhibitors of the Human Apurinic/apyrimidinic Endonuclease 1 (APE1) (AID 2573). Conditions: APE1 binding to TAMRA-labelled double-stranded DNA, fluorescence polarization displacement; series mostly up to 57.1 µM. From the text: The apurinic/apyrimidinic endonuclease APE1 is the primary mammalian enzyme responsible for the removal of abasic (or AP) sites in DNA and functions centrally in the base excision DNA repair (BER) pathway. […] Thus, targeting APE1 could improve the efficacy of current treatment paradigms by promoting selective sensitization or protection of diseased and normal cells, respectively.
In order to gain insight into the mode of action of confirmed APE1 inhibitors, we implemented a miniaturized fluorescence polarization assay designed to report on compounds which competitively displace ds-DNA substrate. The fluorescence polarization assay has been implemented in 384- and 1536-well format for binding of TAMRA-labeled double-stranded DNA probe not containing a quencher. The binding of protein to DNA is inhibited by ATA, a general inhibitor of APE1 activity.
See also related primary fluorogenic assay (AID 2517). […]
Three uL of enzyme were dispensed to 1536-well Greiner black solid bottom plates. […] The plates were immediately transferred into ViewLux High-throughput CCD imager (Perkin-Elmer) in order to measure the reaction progress in kinetic mode (three reads every 60 seconds) using 525 nm excitation and 598 nm emission fluorescence protocol. The fluorescence intensity difference between the third and the first time points was used to compute reaction progress.

The structures appear in SMILES notation. Results filed as inconclusive are left out. The list shows a part of the results. Calls of active or inactive are those of the source. Unless noted, calls come from the whole dose curve; as a rule, active = well fitted curve in the direction sought with a large enough effect; inconclusive = small, poorly fitted or top-dose-only effect, or another doubt; inactive = no such curve, though single readings can be large; an effect the other way counts as inactive or inconclusive.

ATP-dependent DNA helicase Q1 (Homo sapiens), sequence (P46063 whole entry, looked up): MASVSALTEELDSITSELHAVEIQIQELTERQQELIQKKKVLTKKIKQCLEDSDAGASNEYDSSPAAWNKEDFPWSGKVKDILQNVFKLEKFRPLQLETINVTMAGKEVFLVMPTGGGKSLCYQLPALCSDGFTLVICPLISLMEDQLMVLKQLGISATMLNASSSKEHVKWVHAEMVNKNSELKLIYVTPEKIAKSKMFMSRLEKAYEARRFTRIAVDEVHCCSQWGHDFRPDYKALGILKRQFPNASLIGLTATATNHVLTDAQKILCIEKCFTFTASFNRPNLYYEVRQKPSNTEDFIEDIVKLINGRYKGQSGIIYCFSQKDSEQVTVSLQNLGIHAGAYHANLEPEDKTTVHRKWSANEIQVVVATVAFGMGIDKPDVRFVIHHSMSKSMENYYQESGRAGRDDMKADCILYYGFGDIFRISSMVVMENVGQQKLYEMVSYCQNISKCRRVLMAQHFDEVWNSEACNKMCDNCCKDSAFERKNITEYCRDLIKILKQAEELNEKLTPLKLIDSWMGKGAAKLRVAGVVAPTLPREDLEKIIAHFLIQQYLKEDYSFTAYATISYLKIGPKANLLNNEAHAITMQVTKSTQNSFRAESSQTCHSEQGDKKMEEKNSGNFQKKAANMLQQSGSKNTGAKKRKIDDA
RecQ-like DNA helicase BLM (Homo sapiens), sequence (P54132 whole entry, looked up): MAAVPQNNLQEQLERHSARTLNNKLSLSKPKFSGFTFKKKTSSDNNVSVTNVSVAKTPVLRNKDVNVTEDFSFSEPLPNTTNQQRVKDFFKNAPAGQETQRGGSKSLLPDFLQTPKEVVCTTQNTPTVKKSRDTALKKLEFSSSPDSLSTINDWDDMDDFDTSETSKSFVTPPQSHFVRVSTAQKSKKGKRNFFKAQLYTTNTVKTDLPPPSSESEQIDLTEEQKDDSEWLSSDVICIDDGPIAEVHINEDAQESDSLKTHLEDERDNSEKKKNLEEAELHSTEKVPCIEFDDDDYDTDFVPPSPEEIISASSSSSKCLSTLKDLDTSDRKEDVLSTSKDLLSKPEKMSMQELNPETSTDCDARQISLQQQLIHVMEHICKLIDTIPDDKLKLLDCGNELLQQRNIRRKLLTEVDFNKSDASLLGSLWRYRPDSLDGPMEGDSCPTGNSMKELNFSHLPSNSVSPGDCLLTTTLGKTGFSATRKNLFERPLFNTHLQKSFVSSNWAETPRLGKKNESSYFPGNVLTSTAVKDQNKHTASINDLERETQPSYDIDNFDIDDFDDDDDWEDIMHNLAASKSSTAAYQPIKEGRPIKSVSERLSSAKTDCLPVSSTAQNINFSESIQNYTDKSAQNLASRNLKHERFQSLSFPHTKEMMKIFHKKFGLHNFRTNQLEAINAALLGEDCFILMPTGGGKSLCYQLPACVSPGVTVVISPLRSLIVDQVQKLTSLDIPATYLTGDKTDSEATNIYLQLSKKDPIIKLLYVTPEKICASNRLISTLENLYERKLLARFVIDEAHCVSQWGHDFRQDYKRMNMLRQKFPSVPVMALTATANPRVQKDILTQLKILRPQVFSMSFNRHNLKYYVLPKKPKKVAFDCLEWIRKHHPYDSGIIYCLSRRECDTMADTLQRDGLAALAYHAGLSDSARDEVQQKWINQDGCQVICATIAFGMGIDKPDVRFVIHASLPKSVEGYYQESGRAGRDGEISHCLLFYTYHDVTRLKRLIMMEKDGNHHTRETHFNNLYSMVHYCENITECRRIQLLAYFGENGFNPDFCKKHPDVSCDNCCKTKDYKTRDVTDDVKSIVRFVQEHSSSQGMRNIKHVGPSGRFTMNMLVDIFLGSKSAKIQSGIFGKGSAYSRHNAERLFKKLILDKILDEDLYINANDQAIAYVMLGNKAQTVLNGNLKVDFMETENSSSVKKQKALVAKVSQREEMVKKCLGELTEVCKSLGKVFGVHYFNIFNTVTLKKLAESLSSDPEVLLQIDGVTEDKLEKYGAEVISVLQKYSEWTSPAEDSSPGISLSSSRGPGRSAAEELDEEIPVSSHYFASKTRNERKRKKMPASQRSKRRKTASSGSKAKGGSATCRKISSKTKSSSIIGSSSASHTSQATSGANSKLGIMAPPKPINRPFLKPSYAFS

Take `CC[N+](C)(C)Cc1ccccc1Br`: the result in [1], in [2], in assay [3], in assay [4], in assay [6] and in assay [8] was inactive. The result in assay [9] and in [10] was inactive. In addition, the Potency was 14.1 µM (active) in [5] and 11.2 µM (active) in assay [7].
As to `CN1Cc2c(N)cccc2C(c2ccccc2)C1` (configuration not stated), the compound was called inactive in assay [1], in [2], in assay [8], in [9], in assay [10] and in [11]. Besides, the call in [12], in assay [13] and in assay [14] was inactive.
`Oc1cc(O)c2c(c1)OC(c1ccc(O)c(O)c1)C(O)C2` (configuration not stated): the call in [15] and in [17] was inactive. Moreover, the Potency in [16] is 2.51 µM (active).
